Assay outcomes (PubChem BioAssay)
In the library only some 21% were active in any assay of this set; here they are far more common.
NS1 function inh = qHTS Assay for Inhibitors of Influenza NS1 Protein Function | actives 0.4% (n = 270,000) | AID 2326, 2010 | Potency, µM (highest dose often 46.1 µM), for inactives: top-dose activity, positive = more growth; calls by dose curve; note: potency is the fitted concentration of half-maximal effect; actives are rising curves; nearly all actives have a fitted effect of over 50% in size
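A cell-based growth assay was used: compounds that relieve NS1-induced slow growth of budding yeast raise OD600. Assay medium was yeast nitrogen base with ammonium sulphate and -URA supplement, pH 6.0, with 2% galactose.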
CHX counter = Cycloheximide Counterscreen for Small Molecule Inhibitors of Shiga Toxin; actives 12% (n = 300,000); cell reporter, cycloheximide protein synthesis inhibition counterscreen; max response, %; AID 2314, 2010; in the data active = max response mostly above about 13%, no sharp cut-off; inactive = mostly below about 14%; note: read at 38.3 µM for the half of the compounds with a filed dose; 0% is about no effect
Shiga toxin inh = A qHTS for Small Molecule Inhibitors of Shiga Toxin; actives 9.2% (n = 290,000); AID 2315, 2010; inhibition, % at 38.7 µM; Vero cells, Shiga toxin protein synthesis inhibition reporter; in the data active = inhibition mostly above about 28%, no sharp cut-off; inactive = mostly below about 43%; note: 0% is about no effect
Giardia FBPA inh = qHTS Assay for Inhibitors of Fructose-1,6-bisphosphate Aldolase from Giardia Lamblia | actives 0.71% (n = 290,000) | A8B2U2 | AID 2451, 2010 | purified Giardia FBPA | Potency, µM (titrated, usually from 59.6 µM), for inactives: at the top dose activity, negative = inhibition, actives largely listed as inhibitors; note: potency is the fitted concentration of half-maximal effect; % is set by controls: 0 for no effect and ±100 for the full control effect; nearly all actives have a fitted effect of over 55% in size
Target sequence (A8B2U2 whole entry, looked up): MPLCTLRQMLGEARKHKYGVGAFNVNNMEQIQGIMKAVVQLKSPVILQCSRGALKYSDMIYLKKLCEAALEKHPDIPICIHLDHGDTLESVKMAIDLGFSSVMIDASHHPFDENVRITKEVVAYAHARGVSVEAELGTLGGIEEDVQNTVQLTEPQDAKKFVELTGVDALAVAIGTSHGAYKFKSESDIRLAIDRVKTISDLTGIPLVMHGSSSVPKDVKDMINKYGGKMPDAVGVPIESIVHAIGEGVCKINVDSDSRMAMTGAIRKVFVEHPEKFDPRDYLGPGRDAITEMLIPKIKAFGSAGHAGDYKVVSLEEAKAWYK
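Giardia FBPA (40 nM reagent) was preincubated 10 min at RT with compound (up to 57.5 uM final), then substrate plus GAPDH/TPI/NAD/arsenate coupling system with diaphorase/resazurin was added; resorufin fluorescence (525/598 nm) was read after 20 min.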
Pf growth 96h = Primary qHTS for delayed death inhibitors of the malarial parasite plastid, 96 hour incubation; P. falciparum luciferase reporter growth, 96 h; Potency, µM (doses to about 28.7 µM), for the others: at the highest dose activity change, negative = inhibition, actives largely listed as inhibitors; actives 6.9% (n = 320,000); AID 504834, 2011; note: potency is the fitted concentration of half-maximal effect; % is set by controls: 0 for no effect and ±100 for the full control effect
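Parasite growth measured via integrated firefly luciferase reporter in P. falciparum. Infected erythrocytes at 2% hematocrit, 0.05% parasitemia final were treated 96 hours at 37 C under 5% CO2, and luminescence was read.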
Pf growth 48h = Primary qHTS for delayed death inhibitors of the malarial parasite plastid, 48 hour incubation; P. falciparum luciferase growth in erythrocytes, 48 h; Potency, µM (top dose mostly 28.7 µM), for inactives: at the top dose activity change, negative = inhibition, most hits filed as inhibitors; actives 5.9% (n = 310,000); AID 504832, 2011; note: potency is the fitted concentration of half-maximal effect; % is set by controls: 0 for no effect and ±100 for the full control effect
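A one-generation exposure of luciferase-tagged malaria parasites in RPMI 1640/Albumax erythrocyte culture, 37 C and 5% CO2. Inhibition is inferred from decreased luminescence after adding detection reagent.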
* hit, by the source's call; i = inactive; ? = inconclusive; / = no result given; [ ] = another dose, or the depositor's remark. Unless noted, calls come from the whole dose curve; as a rule, active = well fitted curve in the direction sought with a large enough effect; inconclusive = small, poorly fitted or top-dose-only effect, or another doubt; inactive = no such curve, though single readings can be large; an effect the other way counts as inactive or inconclusive.

SMILES | NS1 function inh | CHX counter | Shiga toxin inh | Giardia FBPA inh | Pf growth 96h | Pf growth 48h
O=C(NC(=S)NNC(=O)c1ccccc1[N+](=O)[O-])c1ccccc1 | 13% | 9 | 16 | ? | ? | ?
C/C(=N\N1C(=O)c2ccccc2NC1c1ccccc1)c1ccccc1O (stereo unspecified) | -1% | 23* | 67* | 2% | 45% | -50%
COc1ccc(-c2nc(CSCC(=O)NCc3ccc4c(c3)OCO4)c(C)o2)cc1 | -12% | -4 | -14 | 3% | 5.9µM* | /
COc1cccc(NC(=O)c2sc3nc(N4CCOCC4)c4c(c3c2N)CCCC4)c1 | 28% | 25* | 30* | / | ? | -12%
CCCCCc1nc2ccccc2c(=O)n1-c1ccc(Cl)cc1[N+](=O)[O-] | 2% | -4 | 2 | 2% | 13µM* | 4.7µM*
O=C(c1ccco1)N1CCN(c2ccnc3cc(Cl)ccc23)CC1 | -3% | -3 | -3 | 3% | 16% | ?
Cc1ccc(S(=O)(=O)N2CCCCC2)cc1NC(=O)Cn1c(=O)cnc2ccccc21 | 0% | 4 | 16 | 2% | ? | -25%
CNC(=S)N/N=C/c1c(C)c(C(=O)c2ccc(F)cc2)n2ccccc12 | 4% | -2 | -8 | -1% | 3.3µM* | 8.3µM*
O=C(O)CN1C2=NCCCN2c2ccccc21 | -1% | -1 | -6 | -7% | 27% | 14%
Cn1nc(C(C)(C)C)c([N+](=O)[O-])c1C(=O)Nc1cccc2ccccc12 | -6% | -2 | -4 | -9% | 12µM* | 12µM*
O=C(CSc1nnc2ccccn12)NNC(=O)c1ccc(F)cc1 | / | 1 | -12 | 0% | 14% | 17%
CCn1cc(C2CC(=O)NC2=O)c2ccccc21 (stereo unspecified) | 0% | 0 | -10 | 1% | -12% | -14%
O=C(NC1CCCN(Cc2ccc(Cl)cc2)C1)c1c(F)ccc(F)c1F (stereo unspecified) | 1% | -3 | -10 | 4% | 4.7µM* | -12%
COc1cc(C(F)(F)F)ccc1C(=O)NCCc1ccco1 | -7% | 68* | 80* | 6% | 1% | 48%
COc1ccccc1Cc1nnc(NC(=O)C2CCN(C(=O)c3ccco3)CC2)s1 | -12% | 6 | 10 | 5% | 7% | ?
CCOc1cc(CNCC(O)c2ccccc2)cc(Cl)c1OC (stereo unspecified) | -2% | -2 | -14 | -2% | 299% | ?
CN(C)/C=C/C(=O)c1ccc(Br)s1 | -44% | 21* | 54* | 3% | -3% | 43%
CCCc1nc2ccc(NC(=O)c3ccco3)cc2c(=O)n1Cc1ccccc1Cl | 15% | 1 | 0 | 0% | 0% | 2.3µM*
COc1c(OC)c2occc2c2oc(=O)ccc12 | / | / | / | -8% | / | /
COCc1cc(C)nc(OCC(=O)N/N=C\c2cc(C)n(-c3cccc(C(F)(F)F)c3)c2C)c1C#N | 11% | -4 | -19 | -7% | -3% | /
COc1ccc(-n2c(=O)c(C)nc3cnc(Oc4ccccc4)nc32)cc1 | / | / | / | -3% | / | /
COc1cccc2sc(NNC(=O)C3=COCCO3)nc12 | / | 40* | 87* | 4% | 94% | 160%
CC(C)(C)[C@@H]1C=C(C(=O)Nc2ccccc2)O[C@H](OCc2ccc(CO)cc2)C1 | -12% | 26* | 50 | -10% | 8.3µM* | ?
COc1cccc(C(=O)OCCN2CCCCC2)c1 | 12% | 24 | 31 | -11% | 5% | 8%
Cc1ccc(S(=O)(=O)NC(C(=O)O)c2ccccc2)cc1 (stereo unspecified) | 5% | 0 | -6 | -1% | ? | 8%
SMILES | NS1 function inh | CHX counter | Shiga toxin inh | Giardia FBPA inh | Pf growth 96h | Pf growth 48h
CS(=O)(=O)N(CC(=O)N1CCCC1)c1cc(Cl)c(Cl)cc1Cl | 3% | -4 | -11 | 5% | 9.3µM* | /
CN1CCN(c2sc(S(C)(=O)=O)nc2S(=O)(=O)c2ccc(Cl)cc2)CC1 | 4% | 0 | 21 | / | 12µM* | ?
CCC(=O)N1CCCC(C(=O)c2ccc(-c3ccccc3)cc2)C1 (stereo unspecified) | -27% | 13* | 47 | 17% | -11% | 18%
C#CC(C)(C)NC(=O)c1ccc(-c2ccccc2F)cc1 | -55% | 30* | 64* | -3% | -18% | 58%
CCOC(=O)N1CCC(N2C(=O)c3ccccc3C2Nc2ccc(S(=O)(=O)N3CCCCC3)cc2)CC1 (stereo unspecified) | / | -2 | -13 | -6% | ? | ?
Cc1ccc(NC(=O)COc2ccc(N(C)S(=O)(=O)c3ccc(F)cc3)cc2)cc1 | / | / | / | / | 10µM* | ?
CCCC(=O)N1CCc2cc(OC)c(OC)cc2C1COc1ccccc1OC (stereo unspecified) | -4% | -7 | 2 | 4% | -13% | ?
CC(/C=N/NC(=O)c1cc(C(C)(C)C)[nH]n1)=C\c1ccccc1 | 3% | 2 | 11 | 4% | ? | ?
Cc1ccc(NC(=O)CCNS(=O)(=O)c2ccc3c(c2)CCC(=O)N3)cc1C | 5% | -5 | 3 | / | ? | 4%
COc1ccc(-c2[nH]ncc2CN(Cc2nccn2C)C(C)C)c(F)c1 | 0% | -2 | 7 | -6% | 22% | -7%
COc1cccc2cc(C(=O)CS(=O)(=O)c3ccc(Cl)cc3)c(=O)oc12 | 10% | -4 | 2 | / | -3% | 28%
O=C(OCC(=O)N1CCCc2ccccc21)c1ccc(F)c(S(=O)(=O)N2CCOCC2)c1 | / | / | / | / | -3% | -29%
Cc1nn(-c2ccccc2)c(C)c1NC(=O)COC(=O)c1cc(Br)ccc1O | / | / | / | / | 3% | -7%
O=C(O)/C=C/C(=O)Nc1ccc(C(=O)c2ccccc2)cc1 | -5% | -1 | -12 | 6% | ? | -19%
O=C(Cc1ccccc1)NC1c2ccccc2-c2ccccc21 | 1% | -3 | -2 | 10% | ? | 14%
CCOC(=O)c1sc(NC(=O)c2cccs2)nc1C | -5% | 17* | 70* | 4% | 484% | 280%
CN1CCN(c2ncnc3ccc(-c4cccnc4)cc23)CC1 | / | / | / | 1% | / | /
Cc1ccc(NC(=O)c2ccc(NC(=O)C3CCCCC3C(=O)O)cc2)cc1 (stereo unspecified) | 8% | 30* | 75* | / | 16% | 31%
COc1ccc(NC(=O)CNC(=O)Cn2cnc3sc4c(c3c2=O)CCCC4)cc1OC | -1% | 2 | -3 | 8% | ? | -1%
COC(=O)C1=C(c2ccc(F)cc2OCc2ccccc2)C[C@@H]2CC[C@H]1N2C(=O)NCCOc1ccccc1 | / | / | / | / | ? | 5.9µM*
O=C(NCc1ccccc1Cl)C(=O)NCC(c1ccco1)N1CCOCC1 (stereo unspecified) | / | -4 | -6 | 0% | 28% | -17%
O=C(CSc1ncnc2ccccc12)Nc1ccc2c(c1)OCCO2 | / | 31* | 63 | -2% | 16% | 14%
